# High-throughput results (PubChem)
# This is a sample that favours compounds with a hit; in the whole collection about 3.6% have one here.
# Abeta rescue: compounds reversing amyloid beta toxicity in yeast. yeast expressing A-beta42, growth rescue, OD600, 48 h; response scale: 0% DMSO, 100% iron-clioquinol control. Potency, µM (series often up to 46.1 µM), usual class: activators. 410,000 tested, 0.063% active; also: nearly all actives have a fitted effect of over 55% in size
#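 Yeast A-beta toxicity model in growth medium with pinned compounds, 48 h at 30 C; growth read as absorbance at 600 nm. Normalized to FeCl3/clioquinol equimolar mix (positive) and DMSO (negative).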
# TDP43 rescue: TDP-43 toxicity inhibition in yeast; TDP-43 expressing yeast growth rescue, BacTiter-Glo, 24 h; Potency, µM (top dose mostly 46.1 µM), for inactives: at the top dose growth rescue (activation), most hits filed as activators; 410,000 tested, 1.8% active; also: % of control where 0% means no effect; nearly all actives have a fitted effect of over 50% in size
#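 Cell-based yeast growth screen: TDP-43 expression induced in galactose, inoculum OD600=0.02 after raffinose pregrowth to mid-log. Read-out BacTiter-Glo luminescence at 24 hr, 30 deg C; inhibition of toxicity seen as signal increase.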
# FUS yeast rescue: rescues growth of FUS-expressing yeast; S. cerevisiae FUS-expressing, growth rescue, OD600, 24 h; Potency, µM (top dose mostly 76.6 µM), hits mostly activators; 390,000 tested, 0.24% active;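 also: plate controls were DMSO vehicle for no effect and reference control for full effect; nearly all actives have a fitted effect of over 55% in size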
#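 Absorbance at 600 nm, taken 24hr after compound addition, measured rescue of FUS-yeast growth at 30C. Induction used 2% galactose with seeding at OD 0.005. Controls: CP55940 from 92uM final, DMSO only.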
# aSyn yeast inh: alpha-synuclein toxicity inhibition in yeast. Potency, µM (top dose mostly 46.1 µM), for the others: top-dose growth rescue (activation), most hits filed as activators. 370,000 tested, 0.14% active. Yeast expressing alpha-synuclein, growth rescue, BacTiter-Glo, 24 h; also: % of control where 0% means no effect; nearly all actives have a fitted effect of over 65% in size
#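 Rescue of yeast growth: cells expressing toxic alpha-synuclein, induced in galactose at OD600 0.02, incubated with compound 24 h at 30 C. ATP luminescence quantified growth; inhibitors of toxicity appear as activators.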
# ClpP mod: qHTS Assay for Activators of ClpP; AID 651965, 2013; 340,000 tested, 1.9% active; purified B. subtilis ClpP, FRET peptide cleavage, 20 min; Potency, µM (series often up to 57.5 µM), inactives show at the top dose activity change, negative = active; active = well fitted falling curve with a large enough effect; inconclusive = small, poorly fitted or top-dose-only effect; inactive = no such curve, though single readings can be large or run the other way; also: the source files actives as falling curves though it sought activators and does not explain the sign; nearly all actives have a fitted effect of over 65% in size
#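 FRET quenching reversal measured ClpP activation: 10 microg/mL B. subtilis ClpP at pH 8 with the FRET-FV decapeptide, read at 430 nm after 320 nm excitation. The 20-min minus 0-min signal was scaled between DMSO/no-enzyme wells and ADEP (5.8 microM final).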
# Mm-Cpn inhibitor: inhibitors of Methanococcus maripaludis chaperonin TRiC (MmCpn); purified Mm-Cpn ATPase, ADP Transcreener TR-FRET; Potency, µM (series often up to 76.9 µM), without a hit: at the highest dose activity, negative = inhibition, hits mostly inhibitors; 330,000 tested, 0.031% active; AID 504842; also: % is scaled to controls: 0 for no effect and ±100 for the full control effect; nearly all actives have a fitted effect of over 80% in size
#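 TR-FRET (320 nm excitation; 590 and 665 nm emission) reports ADP made from 10 uM ATP by 25 nM enzyme; compounds were preincubated 10 min, reaction run 30 min, both at 37°C.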
# The depositor's hits bear a star; i = inactive; ? = inconclusive; . = not tested or not shown; ! = not active in a repeat; [ ] = remark or other dose. Unless noted, calls follow the shape of the dose curve; as a rule, active = well fitted curve in the direction sought with a large enough effect; inconclusive = small, poorly fitted or top-dose-only effect, or another doubt; inactive = no such curve, though single readings can be large; an effect the other way counts as inactive or inconclusive. Potency is read from the fitted curve at half-maximal effect.
SMILES,Abeta rescue,TDP43 rescue,FUS yeast rescue,aSyn yeast inh,ClpP mod,Mm-Cpn inhibitor
COc1cnn(C(C)(C)C)c(=O)c1Cl,i,-15.9%,i,0.0%,-1.0%,1.2%
CSc1nc2nccc(-c3ccc4c(c3)OCO4)n2n1,i,0.2%,?,1.3%,.,1.5%
Cc1c(C)n(C)c2ccc(C(=O)N3CCN(c4ccccc4)CC3)cc12,i,15.8µM*,i,6.9%,-0.9%,-3.4%
Cc1c2ccncc2cc2c1[nH]c1ccccc12,i,-1.2%,i,10µM*,.,.
O=C(CSc1nnc2n1CCCN2)c1ccc(Cl)cc1,i,-1.4%,.,-10.1%,14.1µM*,0.2%
Cc1ccnc(Nc2nc(-c3ccc(O)cc3O)cs2)c1,i,15.8µM*,i,9.6%,-1.0%,-9.8%
CCOc1ccc(S(=O)(=O)Nc2ccccc2C(=O)NCC2CCCO2)cc1 (centres undefined),i,-5.5%,i,1.9%,28.2µM*,-0.5%
Cc1ccc(SCc2nc(N)nc(Nc3ccccc3C)n2)cc1C,i,17.8µM*,?,2.5%,1.2%,-10.8%
COc1cccc(N2CCN(c3cnc4ccccc4n3)CC2)c1,i,35.5µM*,i,5.9%,.,1.8%
COC[C@@H]1CCCN1c1ccc2c(c1)O[C@@H](COCc1ccccc1)CN([C@@H](C)c1ccccc1)S2(=O)=O,i,-0.4%,i,?,14.1µM*,.
CCOC(=O)c1c(C)[nH]c(CCC(=O)Nc2ccc(N(CC)CC)cc2C)c1C,i,-4.3%,i,.,-3.6%,.
CC(C)c1ccc(NC(=O)C2Cc3c(-c4ccc5c(c4)OCO5)ccnc3O2)cc1 (centres undefined),i,35.5µM*,?,-0.3%,5.1%,.
COC(=O)c1cc(C(=O)OCC(=O)Nc2ccccc2OC(F)F)cc([N+](=O)[O-])c1,i,22.4µM*,i,15.0%,28.2µM*,-0.7%
COCCNc1oc(-c2ccc(COc3ccc(OC)cc3)o2)nc1C#N,i,-0.6%,i,.,?,.
O=C(CCOc1ccccc1)N(Cc1cccnc1)c1nc2c(Cl)cccc2s1,i,9.8%,i,.,-4.9%,.
CCOc1cc(C)c(C(C)C)cc1S(=O)(=O)N1CCOCC1,i,22.8%,i,2.7%,-0.2%,1.5%
Cc1ccc(C2=CC(c3ccccc3C)n3c(nc4ccccc43)N2)cc1 (centres undefined),i,10µM*,i,.,-4.0%,.
Cc1csc2ncc(C(=O)NCc3ccc4c(c3)OCO4)c(=O)n12,i,10µM*,i,0.2%,-10.0%,-7.1%
O=C(c1cnc(N2CCCCC2)c2ccccc12)N1CCN(c2ccc(Cl)cc2)CC1,i,?,?,.,25.1µM*,.
COc1ccccc1-c1cc(NC=O)c2ncc(-c3cccc(C(F)(F)F)c3)n2c1,i,22.4µM*,i,13.8%,?,.
COc1ccc(O)c(-c2cc(-c3ccccc3Cl)[nH]n2)c1,i,17.8µM*,i,-14.5%,-2.9%,2.0%
Cc1nc(N2CCOCC2)c2c(C(=O)N3CCN(c4cccc(C(F)(F)F)c4)CC3)c(C)oc2n1,i,?,i,.,-0.7%,.
COc1cccc(NS(=O)(=O)c2ccc(-c3cc(C)no3)s2)c1,i,-16.8%,i,.,1.0%,.
COC(=O)c1[nH]c2ccc(C)cc2c1NC(=O)CN1CCN(C(=O)c2ccccc2)CC1,i,1.7%,i,7.2%,14.1µM*,0.2%
Cc1cccc(C)c1NC(=O)N1CCN(c2nc3ccccc3s2)CC1,i,?,i,-0.1%,36.8%,2.6%
SMILES,Abeta rescue,TDP43 rescue,FUS yeast rescue,aSyn yeast inh,ClpP mod,Mm-Cpn inhibitor
O=C(CSc1cccc2cccnc12)NCc1ccco1,i,16.6%,i,2.4%,25.1µM*,-4.4%
Cc1ccc(OCCOc2cccc(Br)c2)c([N+](=O)[O-])n1,i,14.1µM*,i,1.8%,-0.3%,0.1%
CC1(c2ccc(F)cc2)OC(=O)c2c1ccc1ccccc21 (centres undefined),i,12.6µM*,i,-12.4%,?,.
Cc1nnc2c3ccccc3nc(Nc3ccccc3C(=O)O)n12,i,3.2%,i,.,15.8µM*,.
COc1ccccc1N1CCN(C(=O)c2cc(-c3ccc(F)cc3)on2)CC1,i,12.6µM*!,i,-1.4%,-4.1%,0.3%
CCN(C(=O)C1CCN(c2nc(-c3ccc(OC)cc3)no2)CC1)c1ccccc1,i,?,?,8.8%,1.5%,1.6%
CSC1=C(C#N)C(C)C2=C(CC(C)(C)CC2=O)N1 (centres undefined),i,2.5%,i,0.7%,-11.2%,-1.9%
Cc1nc(SCC(=O)Nc2c(C)n(C)n(-c3ccccc3)c2=O)nc(C)c1C,i,2.5%,i,3.6%,-2.1%,-0.4%
O=C(C(=O)N1CCC(c2ccccc2)CC1)c1ccc(F)c(F)c1,i,22.4µM*,i,9.4%,0.3%,.
CCOc1ccccc1NC(=O)C(C)SCc1ccccc1 (centres undefined),i,-18.0%[1.82 µM],i,11.2%,.,1.1%
Cc1nc(CS(=O)(=O)c2ccccc2)cc(Sc2ccccc2Cl)n1,i[9.22 µM],31.6µM*,i,11.1%,-2.0%,-0.7%
COc1cccc(-c2nc(SCC(=O)Nc3ccc4c(c3)OCO4)c(-c3ccccc3)[nH]2)c1,i,22.4µM*,?,.,?,.
COc1ccc(NC(=O)c2c(-c3ccccc3)c(-c3ccccc3)nn(C)c2=O)cc1OC,i,15.5%,i,.,0.8%,.
Cc1ccc(-c2nc3cc(N)ccc3o2)cc1,i,0.0%,i,-2.4%,-7.8%,-4.6%
Nc1ccccc1SCc1csc(-c2ccc(Cl)cc2)n1,i,12.6µM*,i,-24.0%,-1.1%,-4.7%
CC(C)Oc1ccc(C(=O)OCC(=O)NC(=O)NC2CCCC2)cc1,?,20µM*,i,16.5%,-0.3%,2.5%
O=C(COc1ccccc1Cl)Nc1ccc(N2CCCC2)cc1,i,23.3%,i,3.8%,-3.9%,-3.5%
Clc1ccc2nc(NCc3ccccc3)c3nncn3c2c1,i,7.3%,i,.,-4.8%,.
Cc1ccc(Nc2nc(N)nc(CSc3nc4ccccc4s3)n2)cc1,i,?,i,-27.1%,-2.2%,0.4%
Cc1ccc(S(=O)(=O)CC(=O)Nc2sc3c(c2C(N)=O)CCCC3)cc1,i,-0.7%,i,.,1.4%,.
CC(=O)c1cc(C(=O)Nc2cc(C)cc(C)c2)c2ccccn12,i,13.0%,i,.,-22.6%,.
